This note sets out measurements from PubChem BioAssay (NCATS).

The target of test [1] is Calcium and integrin-binding protein 1 (Homo sapiens) (UniProt Q99828). The test can be described thus: Primary qHTS for Identification of Calcium Integrin Binding Protein 1 (CIB1) Competitor (AID 1508620; active means well fitted curve in the direction sought with a large enough effect; an effect the other way counts as inactive or inconclusive;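 further: GST tagged CIB1 binding a fluorescein labelled alphaIIb integrin peptide tracer; top concentration of the series differs between compounds; on the % scale 0 is the no-effect control and ±100 the full control effect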). To be noted: CIB1-GST / FITC-alphaIIb peptide fluorescence polarization; series mostly up to 57.7 µM. In short, it runs like this: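 CIB1-GST (1 uM final) and compound incubated 15 min at room temperature before adding FITC-alphaIIb peptide tracer (100 nM final). Competition for binding read by fluorescence polarization (ex 480, em 540) after another 15 min at room temperature.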

Test [2] in a line: Primary qHTS for small molecule stabilizers of the endoplasmic reticulum resident proteome: Secreted ER Calcium Modulated Protein (SERCaMP) assay (AID 1508630; active means well fitted curve in the direction sought with a large enough effect; an effect the other way counts as inactive or inconclusive; further: on the % scale 0 is the no-effect control and ±100 the full control effect). The following applies: SH-SY5Y GLuc-SERCaMP (Gaussia luciferase released on ER calcium loss) secretion, thapsigargin, luminescence; series mostly up to 38.4 µM. An outline of the steps:
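GLuc-SERCaMP-expressing SH-SY5Y cells, pretreated 16 h with compound, are challenged with thapsigargin to empty ER calcium stores; after 4 h, coelenterazine is added directly to the medium and luminescence is imaged.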

Test [3] addresses Cytochrome P450 2D6 (Homo sapiens) (UniProt P10635). The test can be described thus: Cytochrome P450 family 2 subfamily D member 6 (CYP2D6) small molecule antagonists: luciferase biochemical (cell-free) qHTS assay (AID 1645840). Further: nearly all actives have a fitted effect of over 55% in size. Further: potency means the concentration at half of the fitted maximal effect. To be noted: P450-Glo CYP2D6 enzyme, luciferin luminescence, 1 h; series mostly up to 57.4 µM. An outline of the steps: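 P450-Glo luminescent screen: recombinant CYP2D6 enzyme–proluciferin substrate mix preincubated with compound 10 min at room temperature, then NADPH regeneration added for 1 h at room temperature. Detection reagent added for 20 min; luciferin light read as relative luminescence units.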

In test [4] the target is Cytochrome P450 2C9 (Homo sapiens) (UniProt P11712). The test can be described thus: Cytochrome P450 family 2 subfamily C member 9 (CYP2C9) small molecule antagonists: luciferase biochemical (cell-free) qHTS assay (AID 1645842). Further: nearly all actives have a fitted effect of over 55% in size. Further: potency means the concentration at half of the fitted maximal effect. The following applies: P450-Glo CYP2C9 enzyme assay, luciferin luminescence; series mostly up to 57.4 µM. An outline of the steps:
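Luminescence, after 20 min with luciferin detection reagent, reflected CYP2C9 turnover during a 1 h NADPH-driven reaction at 37C. Enzyme-substrate mix contained 0.4% bovine serum albumin and was preincubated with compound 10 min at room temperature.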

A short description of test [5]: A High-Content qHTS Against Drug Library for the Identification of Small Molecules that Inhibit DYT1 Early Onset Primary Dystonia-Associated Cell Pathology (AID 1645839; calls by dose curve; further: potency means the concentration at half of the fitted maximal effect). To be noted: HEK293 Flp-In EGFP-delE TorsinA, punctate imaging, 48 h; series mostly up to 91.7 µM. In short, it runs like this: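 In this high-content image screen, delE TorsinA mislocalization in inducible Flp-In 293 cells is scored as %pathology, with cell count serving as the counterscreen. Compound exposure lasts 48 h under tetracycline induction in reduced-serum medium.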

Test [6] in a line: Counterscreen qHTS for small molecule stabilizers of the endoplasmic reticulum resident proteome: GLuc-NoTag assay (AID 1508627; active means well fitted curve in the direction sought with a large enough effect; an effect the other way counts as inactive or inconclusive;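 further: SH-SY5Y cells given compound then 100 nM thapsigargin to empty ER calcium; 0% = thapsigargin alone and -100% = DMSO vehicle control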). The following applies: Gaussia luciferase NoTag secretion counterscreen, luminescence, thapsigargin 100 nM for final 4 h; series mostly up to 76.4 µM. In short, it runs like this: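 Luminescence of Gaussia luciferase secreted into the medium (coelenterazine, 0.07x final, unlysed cells) was the read-out. Human SH-SY5Y neuroblastoma cells constitutively secreting untagged GLuc received compound for 19 h, then 100 nM thapsigargin for 4 h.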

Test [7] concerns the target Cytochrome P450 3A4 (Homo sapiens) (UniProt P08684). As to the kind of experiment: Cytochrome P450 family 3 subfamily A member 4 (CYP3A4) small molecule antagonists: luciferase qHTS assay (AID 1645841). Further: nearly all actives have a fitted effect of over 45% in size. Further: potency means the concentration at half of the fitted maximal effect. The following applies: P450-Glo CYP3A4 enzyme assay, luciferin luminescence; series mostly up to 57.4 µM. An outline of the steps:
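Luminescent CYP3A4 activity readout: compounds plus enzyme-substrate mix 10 min at room temperature, reaction started with NADPH regenerating system for 1 h, stopped with detection reagent, read after 20 min. Ketoconazole served as control.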

Test [8] is described as follows: Confirmatory qHTS for small molecule stabilizers of the endoplasmic reticulum resident proteome: Secreted ER Calcium Modulated Protein (SERCaMP) assay (AID 1508628; active means well fitted curve in the direction sought with a large enough effect; an effect the other way counts as inactive or inconclusive; further: on the % scale 0 is the no-effect control and ±100 the full control effect; nearly all actives have a fitted effect of over 40% in size). To be noted: SERCaMP secreted luciferase ER calcium/proteostasis reporter; series mostly up to 76.3 µM. In short, it runs like this:
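SH-SY5Y cells stably expressing GLuc-SERCaMP, treated 16 h with compound (primary 1.53, 7.67, 38.3 uM; confirmation 11 concentrations, up to 76.6 uM), then 100 nM thapsigargin for 4 h. Secreted Gaussia luciferase in medium read by coelenterazine luminescence.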

Test [9] can be described thus: Cell Viability qHTS for small molecule stabilizers of the endoplasmic reticulum resident proteome (AID 1508629; active means well fitted curve in the direction sought with a large enough effect; an effect the other way counts as inactive or inconclusive;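 further: human SH-SY5Y neuroblastoma cells carrying the GLuc-SERCaMP reporter; compound exposure about 46 h in total before the viability read; on the % scale 0 is the no-effect control and ±100 the full control effect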). To be noted: cell viability counter-screen, 100 nM thapsigargin for final 4 h.

The structures appear in SMILES notation. Several values for one entry are separate records, joined by “and”; a condition that tells them apart may be missing. Identical values can stand only once. Records with an inconclusive call do not appear. A number with no mark means an inactive call. Activity calls are given as the source filed them. Unless noted, the call rests on the fitted dose curve; in most records, active means well fitted curve in the direction sought with a large enough effect in the repeat runs; inconclusive means weak or mixed curves; inactive means no such curve, though single readings can be large; an effect the other way counts as inactive or inconclusive.

Sequence of Cytochrome P450 2C9 (Homo sapiens) (P11712 whole entry, looked up): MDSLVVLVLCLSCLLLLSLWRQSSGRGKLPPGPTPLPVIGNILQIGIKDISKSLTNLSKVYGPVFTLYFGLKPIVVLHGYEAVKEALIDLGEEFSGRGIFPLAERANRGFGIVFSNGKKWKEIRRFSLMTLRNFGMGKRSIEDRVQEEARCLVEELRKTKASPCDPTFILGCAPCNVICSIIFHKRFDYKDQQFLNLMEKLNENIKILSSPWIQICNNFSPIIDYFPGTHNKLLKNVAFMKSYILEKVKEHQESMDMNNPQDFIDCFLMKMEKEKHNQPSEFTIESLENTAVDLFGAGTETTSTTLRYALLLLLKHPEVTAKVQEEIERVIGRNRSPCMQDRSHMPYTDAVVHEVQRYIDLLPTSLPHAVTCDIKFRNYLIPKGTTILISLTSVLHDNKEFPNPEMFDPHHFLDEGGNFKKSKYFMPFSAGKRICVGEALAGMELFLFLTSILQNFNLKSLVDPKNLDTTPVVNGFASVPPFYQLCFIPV
Sequence of Cytochrome P450 2D6 (Homo sapiens) (P10635 whole entry, looked up): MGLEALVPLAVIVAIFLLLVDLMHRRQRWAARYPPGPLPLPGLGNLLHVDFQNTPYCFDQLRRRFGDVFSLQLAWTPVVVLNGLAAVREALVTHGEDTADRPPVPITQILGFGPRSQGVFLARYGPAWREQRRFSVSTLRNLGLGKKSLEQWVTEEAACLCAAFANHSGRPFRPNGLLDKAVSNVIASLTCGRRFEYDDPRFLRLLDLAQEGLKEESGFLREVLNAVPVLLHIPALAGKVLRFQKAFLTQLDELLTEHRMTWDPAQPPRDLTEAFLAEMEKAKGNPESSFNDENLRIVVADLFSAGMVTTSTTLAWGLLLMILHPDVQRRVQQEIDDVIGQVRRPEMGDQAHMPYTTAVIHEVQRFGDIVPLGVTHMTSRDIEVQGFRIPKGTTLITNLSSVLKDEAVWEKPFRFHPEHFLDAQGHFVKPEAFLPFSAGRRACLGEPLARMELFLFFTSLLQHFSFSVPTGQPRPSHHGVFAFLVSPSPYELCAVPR
Sequence of Cytochrome P450 3A4 (Homo sapiens) (P08684 whole entry, looked up): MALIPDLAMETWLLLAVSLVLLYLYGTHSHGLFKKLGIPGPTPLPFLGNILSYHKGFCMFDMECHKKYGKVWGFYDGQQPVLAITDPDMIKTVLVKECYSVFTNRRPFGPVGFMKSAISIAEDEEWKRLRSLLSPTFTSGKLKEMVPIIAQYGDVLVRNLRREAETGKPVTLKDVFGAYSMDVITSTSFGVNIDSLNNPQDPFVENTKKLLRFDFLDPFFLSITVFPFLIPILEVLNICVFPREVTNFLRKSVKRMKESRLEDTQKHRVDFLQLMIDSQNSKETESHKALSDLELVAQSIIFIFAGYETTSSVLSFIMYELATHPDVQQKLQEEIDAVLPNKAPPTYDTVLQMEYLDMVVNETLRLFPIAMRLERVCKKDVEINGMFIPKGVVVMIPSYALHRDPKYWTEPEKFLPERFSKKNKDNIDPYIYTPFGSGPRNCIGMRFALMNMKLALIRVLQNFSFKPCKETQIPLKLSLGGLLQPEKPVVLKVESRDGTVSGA
Sequence of Calcium and integrin-binding protein 1 (Homo sapiens) (Q99828 whole entry, looked up): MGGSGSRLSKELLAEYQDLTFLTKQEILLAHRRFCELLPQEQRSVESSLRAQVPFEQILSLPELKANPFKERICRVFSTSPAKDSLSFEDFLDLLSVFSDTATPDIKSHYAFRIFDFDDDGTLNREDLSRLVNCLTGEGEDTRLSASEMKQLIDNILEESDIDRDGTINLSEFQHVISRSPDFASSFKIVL

For the compound `COc1ccc(N(C(=O)Oc2c(C)cccc2C)c2ccnc(Nc3ccc(N4CCN(C)CC4)cc3)n2)c(OC)c1`, the outcome in [1] was inactive. In test [2], the Potency entry is “inactive”. Also, the Potency in [3] was 1.9 µM (active); in test [4], 21.3 µM (active).

As for `COc1ccc2c(c[n+](C)c3c4cc5c(cc4ccc23)OCO5)c1OC`, the Potency result in test [2] was “inactive”.

In the case of `CC1(N2CCC(n3c([C@@H]4CCCNC4)nc4ccccc43)CC2)CCCCCCC1`, the outcome in test [1] was inactive. For the same compound, in test [4], the Potency result is “inactive”.

As for `CC(=O)N(C)c1cccc(-c2ccnc3c(C(=O)c4cccs4)cnn23)c1`, in test [1], the outcome was inactive. Also, the Potency entry in test [2], in test [3] and in [4] was “inactive” in each case.

For the compound `CN(C)[C@@H]1C(=O)C(C(N)=O)=C(O)[C@@]2(O)C(=O)C3=C(O)c4c(O)cccc4[C@@](C)(O)[C@H]3[C@H](O)[C@@H]12`, the result in test [1] was inactive. For the same compound, the Potency entry in test [2] and in test [4] was “inactive” in each case.

As for `O=C(O)c1ccccn1`, the Potency result in test [3] and in test [4] was “inactive” each time.

On to `CC(=O)Nc1ccc(OC[C@](C)(O)C(=O)Nc2ccc([N+](=O)[O-])c(C(F)(F)F)c2)cc1`, for which the result in test [1] was inactive. In [2], the Potency entry was “inactive”. The Potency in test [4] is 9.52 µM (active).

Consider `CCC1(CCC(C)C)C(=O)NC(=O)NC1=O`, for which the result in test [1] was inactive. Further, the Potency result in test [5], in test [3] and in test [4] was “inactive” in each case.

Regarding `Oc1ccc2c3c1O[C@H]1[C@@H](O)C=C[C@H]4[C@@H](C2)NCC[C@@]341`, the Potency entry in [6], in [5] and in [4] was “inactive” in each case.

Turning to `C=CCC1=C(C)C(OC(=O)C2C(C=C(C)C)C2(C)C)CC1=O` (stereo not drawn), the outcome in test [1] was inactive. Further, in test [5], the Potency result was “inactive”. Also, the figures for the Potency in [3] and in test [4] were 23.8 µM (active) and 5.02 µM (active), respectively.

With `CC(C)(O)C(=O)Nc1ccc([N+](=O)[O-])c(C(F)(F)F)c1`, the Potency entry in [2] is “inactive”.

For `CC1=C(O)C(=O)C=C2C1=CC=C1[C@@]2(C)CC[C@@]2(C)[C@@H]3C[C@](C)(C(=O)O)CC[C@]3(C)CC[C@]12C`, in test [2], the Potency result is “inactive”. Further, the Potency in test [4] is 12 µM (active).

In the case of `O=C(O)c1ccccc1O`, the Potency entry in test [3], in test [7] and in test [4] was “inactive” each time.

On to `O=[N+]([O-])c1c(Cl)c(Cl)cc(Cl)c1Cl`, for which the outcome in test [1] was inactive. The Potency result in [5], in [3] and in test [4] was “inactive” throughout.

For `Nc1ccc([N+](=O)[O-])cc1`, in [1], the outcome was inactive. Besides, the Potency result in test [3] and in test [4] was “inactive” in each case.

Turning to `CC(C)Oc1cccc(NC(=O)c2ccccc2C(F)(F)F)c1`, the Potency result in test [2] was “inactive”. Moreover, in test [4], the Potency was 5.97 µM (active).

For `CCCCC(CC)COC(=O)c1ccccc1C(=O)OCC(CC)CCCC` (stereo not drawn), the outcome in test [1] was inactive. Also, the Potency entry in test [5] and in [3] was “inactive” each time.

For `OCCCBr`, the outcome in test [1] was inactive. Also, the Potency result in [5] and in test [3] was “inactive” each time.

For the compound `CC[N+]1(CCOC(=O)C(O)(c2ccccc2)c2ccccc2)CCCCC1`, the outcome in [1] was inactive. Moreover, the Potency entry in [5], in [7] and in test [4] was “inactive” each time.

As to `CC(=O)[O][Hg][c]1ccccc1`, in test [2], the Potency result was “inactive”. Also, the Potency in test [5] is 2.82 µM (active); in test [3], 0.617 µM (active); in [7] it was 7.76 µM (active); in test [4] it was 2.45 µM (active).

As for `CCOCCOC(C)=O`, the outcome in test [1] was inactive. Besides, the Potency result in test [5], in [3] and in [4] was “inactive” each time.

With `CCOP(=O)(NC(C)C)Oc1ccc(SC)c(C)c1` (stereo not drawn), in [1], the outcome was inactive. For the same compound, the Potency result in [5] was “inactive”. The Potency in test [3] is 3.88 µM (active); in [4], 9.47 µM (active).

With `CCOC(=O)Nc1ccc(NCc2ccc(F)cc2)cc1N`, the outcome in test [1] was inactive. The Potency result in test [2] was “inactive”. Besides, the results for the Potency in test [3] and in [4] were 19 µM (active) and 9.52 µM (active), respectively.

As for `Cc1c(C(=O)Nc2cccc(C(F)(F)F)c2)cc(-c2ccccc2)n1CCCN1CCOCC1`, in [1], the outcome was inactive. Besides, in [2], the Potency entry was “inactive”. Further, the Potency in [4] is 4.77 µM (active).

Regarding `c1cc2ccc3cccc4ccc(c1)c2c34`, the result in test [1] was inactive. The Potency entry in test [5], in test [3] and in test [4] was “inactive” in each case.

For `S=C(SSC(=S)N1CCCCC1)N1CCCCC1`, the Potency entry in test [2], in test [5] and in [3] was “inactive” each time.

Consider `COc1ccc(C(c2ccc(OC)cc2)C(Cl)(Cl)Cl)cc1`, for which, in test [1], the result was inactive. Further, the Potency result in test [3] was “inactive”. The Potency in test [4] is 1.49 µM (active).

On to `Cc1ccc(Cl)c(O)c1`, for which the outcome in test [1] was inactive. Also, the Potency entry in [5], in test [3] and in [4] was “inactive” in each case.

With `C[C@]12COC(=O)C[C@@H]1CC[C@@H]1[C@H]2CC[C@@]2(C)[C@H]1CC[C@]2(C)O`, the outcome in test [1] was inactive. The Potency result in [3] and in test [4] was “inactive” each time.

With `CS(=O)(=O)c1ccc(C(=O)C2C(=O)CCCC2=O)c([N+](=O)[O-])c1`, the Potency result in test [2], in [5] and in [3] was “inactive” each time. The Potency in [4] was 26.4 µM (active).

`CCCCCCCCCCCCCCCC[N+](C)(C)C`: the Potency result in test [2] and in test [4] was “inactive” throughout. Moreover, the Potency is 12.6 µM (active) in test [5]; 871 nM (active) and 849 nM (active) in [3].

For the compound `Clc1ccc(C(c2ccc(Cl)cc2)n2cc[n+](CC(OCc3ccc(Cl)cc3Cl)c3ccc(Cl)cc3Cl)c2)cc1` (stereo not drawn), the Potency result in [6] and in test [8] was “inactive” in each case. In addition, in [9], the max response was -14.7%.

In the case of `CC(C)(C)NC[C@H](O)c1ccc(O)cc1Cl`, the result in test [1] was inactive. Besides, the Potency result in [5], in test [3] and in test [4] was “inactive” in each case.

Take `O=C1C(I)=CC(=C(c2cc(I)c(O)c(I)c2)c2ccccc2C(=O)O)C=C1I`: the Potency is 9.77 µM (active) in test [3] and 3.09 µM (active) in test [4].

As for `COc1nn(CSP(=S)(OC)OC)c(=O)s1`, the Potency entry in test [2] is “inactive”. The Potency in [3] is 25.9 µM (active); in test [4] it was 5.17 µM (active).

In the case of `COCCOCCO`, in [1], the result was inactive. In addition, the Potency entry in test [5], in test [3] and in [4] was “inactive” in each case.

For the compound `O=C(O)CCCOc1ccc(Cl)cc1Cl`, the outcome in test [1] was inactive. Further, the Potency entry in [5] and in test [3] was “inactive” each time.

Regarding `CN[C@@H](C)[C@H](O)c1ccccc1`, the Potency result in [2], in [5], in test [3] and in [4] was “inactive” each time.
